PubChem BioAssay (Tox21)
Values joined by “and” are separate entries in the source; they are usually repeats but may differ in a detail not shown here. Equal entries are not always repeated. Records with an inconclusive call do not appear. More than one record can exist for a structure, and the calls need not agree. Active and inactive are the calls of the source. Unless noted, the call rests on the fitted dose curve; in most records, active means well fitted curve in the direction sought with a large enough effect in the repeat runs; inconclusive means weak or mixed curves; inactive means no such curve, though single readings can be large; an effect the other way counts as inactive or inconclusive.

Columns and labels:
[1] = qHTS RealTime-Glo MT Cell Viability Assay in HepG2 cells - 24 hour (AID 1224867); further: nearly all actives have a fitted effect of over 50% in size; further: potency means the concentration at half of the fitted maximal effect
Method in brief: (§1)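 Luminescence read-out: viable HepG2 cells reduce a prosubstrate to a NanoLuc substrate, giving a signal proportional to live cell number. Reads taken at 0, 8, 16, 24, 32 and 40 h of compound exposure at 37 C.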

[2] = A CellTox Green Cytotoxicity Assay to monitor cytotoxicity in HEK293 cells - 0 hour (AID 1224869); further: nearly all actives have a fitted effect of over 50% in size; further: potency means the concentration at half of the fitted maximal effect; on Cytotoxicity: on the % scale 0 is the no-effect control and ±100 the full control effect
Method in brief: (§2)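 HEK293 cells premixed with CellTox Green dye were seeded at 600 cells/well and left 5 h at 37 C/5% CO2 before pin transfer of 23 nL compound in DMSO. Fluorescence from dye bound to dead-cell DNA was read during 40 h treatment.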

[3] = qHTS RealTime-Glo MT Cell Viability Assay in HEK293 cells - 16 hour (AID 1224872); further: nearly all actives have a fitted effect of over 50% in size; further: potency means the concentration at half of the fitted maximal effect
Method in brief: (§3)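 Nonlytic real-time viability readout: viable cells convert prosubstrate to NanoLuc substrate, giving luminescence proportional to live cell number. HEK293, 600 cells/well, compound added after 5 h, continuous culture at 37 C.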

[4] = qHTS RealTime-Glo MT Cell Viability Assay in HepG2 cells - 8 hour (AID 1224873); further: nearly all actives have a fitted effect of over 55% in size; further: potency means the concentration at half of the fitted maximal effect
Method in brief: (§4)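 HepG2 cells mixed with RealTime-Glo MT reagents (NanoLuc plus cell-permeant prosubstrate) were seeded at 600 cells/well, incubated 5 h at 37 C/5% CO2, then pinned with compounds in DMSO; nonlytic luminescence tracked viability during 40 h treatment.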

[5] = A CellTox Green Cytotoxicity Assay to monitor cytotoxicity in HepG2 cells - 16 hour (AID 1224876); further: nearly all actives have a fitted effect of over 45% in size; further: potency means the concentration at half of the fitted maximal effect
Method in brief: (§5)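 HepG2 cells were seeded together with the CellTox Green dye at 600 cells/well, left 5 h at 37 C/5% CO2, then given compounds in DMSO. Fluorescence from dye bound to dead-cell DNA was read repeatedly over 40 h of treatment at 37 C.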

[6] = qHTS RealTime-Glo MT Cell Viability Assay in HepG2 cells - 32 hour (AID 1224877); further: nearly all actives have a fitted effect of over 55% in size; further: potency means the concentration at half of the fitted maximal effect
Method in brief: as §1

[7] = A CellTox Green Cytotoxicity Assay to monitor cytotoxicity in HepG2 cells - 24 hour (AID 1224878); further: nearly all actives have a fitted effect of over 45% in size; further: potency means the concentration at half of the fitted maximal effect; on Cytotoxicity: on the % scale 0 is the no-effect control and ±100 the full control effect
Method in brief: as §5

[8] = A CellTox Green Cytotoxicity Assay to monitor cytotoxicity in HepG2 cells - 40 hour (AID 1224879); further: nearly all actives have a fitted effect of over 40% in size; further: potency means the concentration at half of the fitted maximal effect
Method in brief: as §5

[9] = qHTS assay to identify small molecule agonists of H2AX (AID 1224845; active means well fitted activation curve with a large enough effect in the signal ratio in the repeat runs, not every such curve was filed as active; the % refers to the signal ratio; further: potency means the concentration at half of the fitted maximal effect)
Method in brief: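 Wild-type CHO-K1 cells plated overnight, then exposed 3 hr at 37C to compounds at 15 concentrations (0.76% DMSO). Lysed, then HTRF anti-pH2AX(S139)-cryptate/anti-H2AX-d2 detection after 24 hr at room temperature; emissions 665 and 620 nm.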

[10] = qHTS assay to identify small molecule agonists of H2AX - cell viability counter screen (AID 1224847; calls by dose curve; further: nearly all actives have a fitted effect of over 30% in size; further: potency means the concentration at half of the fitted maximal effect)
Method in brief: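 CHO-K1 wt, 1000 cells/well, o/n 37C; cpds 15 conc, 3 h 37C, 0.76% DMSO; CellTiter-Glo, 30 min RT, luminescence.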

[11] = qHTS RealTime-Glo MT Cell Viability Assay in HEK293 cells - 32 hour (AID 1224868); further: potency means the concentration at half of the fitted maximal effect; nearly all actives have a fitted effect of over 50% in size
Method in brief: as §3

[12] = qHTS RealTime-Glo MT Cell Viability Assay in HepG2 cells - 40 hour (AID 1224870); further: nearly all actives have a fitted effect of over 50% in size; further: potency means the concentration at half of the fitted maximal effect
Method in brief: as §4

[13] = A CellTox Green Cytotoxicity Assay to monitor cytotoxicity in HEK293 cells - 40 hour (AID 1224871); further: nearly all actives have a fitted effect of over 45% in size; further: potency means the concentration at half of the fitted maximal effect
Method in brief: as §2

[14] = qHTS RealTime-Glo MT Cell Viability Assay in HEK293 cells - 40 hour (AID 1224874); settings: RealTime-Glo luminescence; max response: stronger effect = lower value; further: nearly all actives have a fitted effect of over 50% in size; further: potency means the concentration at half of the fitted maximal effect
Method in brief: (§6)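 HEK293 cells mixed with RealTime-Glo reagents (NanoLuc plus cell-permeant prosubstrate) at 600 cells/well, preincubated 5 h at 37 C/5% CO2, then given 23 nL compound in DMSO. Nonlytic luminescence from viable cells was read at 0, 8, 16, 24, 32 and 40 h.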

[15] = qHTS RealTime-Glo MT Cell Viability Assay in HEK293 cells - 0 hour (AID 1224880); further: top concentration of the series differs between compounds; on the % scale 0 is the no-effect control and ±100 the full control effect; nearly all actives have a fitted effect of over 45% in size
Method in brief: as §6

[16] = qHTS assay to identify small molecule agonists of the hypoxia (HIF-1) signaling pathway (AID 1224846; active means well fitted activation curve with a large enough effect in the signal ratio in the repeat runs, not every such curve was filed as active; the % refers to the signal ratio; further: potency means the concentration at half of the fitted maximal effect; on activation: on the % scale 0 is the no-effect control and ±100 the full control effect)
Method in brief: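 HRE-bla ME-180 cells (beta-lactamase reporter under hypoxia response element) were plated at 2,000 cells/well in medium with 0.5% dialyzed FBS, rested 5 hrs, then given compounds in DMSO for 17 hrs at 37C, 5% CO2. Reporter induction was read with CCF4-AM FRET substrate.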

[17] = qHTS assay to identify small molecule agonists of the estrogen related receptor (ERR) signaling pathway from Tox21 library (AID 1224849; calls by dose curve; further: on the % scale 0 is the no-effect control and ±100 the full control effect; nearly all actives have a fitted effect of over 15% in size); settings: ERR reporter cell line, ONE-Glo luciferase, 18 h; at 92.4 µM (top of the series) unless noted
Method in brief: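 ERR reporter cell line (NTP) seeded, rested 6 h at 37 C/5% CO2, then pinned with Tox21 compounds in DMSO. After 18 h at 37 C, ONE-Glo luciferase luminescence was read following 30 min at room temperature.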

[18] = A CellTox Green Cytotoxicity Assay to monitor cytotoxicity in HEK293 cells - 24 hour (AID 1224875); further: nearly all actives have a fitted effect of over 45% in size; further: potency means the concentration at half of the fitted maximal effect; on activity change: on the % scale 0 is the no-effect control and ±100 the full control effect
Method in brief: as §2

[19] = qHTS assay to identify small molecule antagonists of the estrogen related receptor (ERR) signaling pathway from Tox21 library (AID 1224848)
Method in brief: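 Cells: ERR line, 2,000/well; 6 h preincubation 37 C/5% CO2. Cpd in DMSO via pin tool; 18 h, 37 C. ONE-Glo, 30 min RT, luminescence.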

CSc1ccc2c(c1)C(N1CCN(C)CC1)Cc1ccccc1S2 (stereo not drawn)
active: Potency [1] 23.9 µM | Potency [5] 26.8 µM | Potency [6] 23.9 µM | Potency [7] 23.9 µM | Potency [8] 23.9 µM
inactive: Potency [2] | Potency [3] | Potency [4]

CCOc1ccc2nc3cc(N)ccc3c(N)c2c1
inactive: Potency [9] | Potency [10] | Potency [2] | Potency [4] | Potency [5] | Potency [15]
active: Potency [1] 10.7 µM | Potency [11] 15.1 µM | Potency [12] 8.49 µM | Potency [13] 21.3 µM | Potency [14] 13.4 µM | Potency [6] 8.49 µM | Potency [7] 23.9 µM | Potency [8] 6.01 µM

CN1CCN(CCC(=O)N2c3ccccc3Sc3ccc(C(F)(F)F)cc32)CC1
active: Potency [1] 23.9 µM | Potency [6] 26.8 µM | Potency [8] 21.3 µM
inactive: Potency [16] | activity change, positive = activation [17] -67.1% [at 42.5 µM] | Potency [2] | Potency [4] | Potency [15]

CN1CCC(Nc2ncc3ncnc(Nc4ccc(F)c(Cl)c4)c3n2)CC1
inactive: Potency [2] | Potency [4]
active: Potency [16] 8.49 µM | Potency [11] 10.7 µM | Potency [14] 10.7 µM | Potency [5] 21.3 µM | Potency [7] 23.9 µM | Potency [8] 26.8 µM

O=c1cc(-c2ccc(O)cc2)oc2cc(O)cc(O)c12
active: Potency [8] 38.9 µM
inactive and 27.5 µM (active): Potency [5]
inactive: Potency [1] | Potency [2] | Potency [12] | Potency [4] | Potency [18] | Potency [6] | Potency [15]
inactive and 43.6 µM (active): Potency [13]

CCCCCCCCCCn1cc[n+](CCCCCCCCCC)c1C
inactive: Potency [15]
active: Potency [10] 10.1 µM | Potency [19] 2.17 µM | Potency [1] 19.5 µM | Potency [11] 1.38 µM | Potency [12] 19.5 µM | Potency [13] 19.5 µM | Potency [3] 6.93 µM | Potency [4] 49 µM | Potency [14] 0.979 µM | Potency [18] 17.4 µM | Potency [5] 21.9 µM | Potency [6] 19.5 µM | Potency [7] 17.4 µM | Potency [8] 15.5 µM

CC(=O)S[C@@H]1CC2=CC(=O)CC[C@]2(C)[C@H]2CC[C@@]3(C)[C@@H](CC[C@@]34CCC(=O)O4)[C@H]12
active: Potency [8] 54.9 µM
inactive: Potency [16] | Potency [10] | Potency [2] | Potency [12] | Potency [13] | Potency [18] | Potency [15]

Fc1ccc(C(c2ccc(F)cc2)N2CCN(C/C=C/c3ccccc3)CC2)cc1
active: Potency [19] 23.7 µM | Potency [11] 21.3 µM | Potency [14] 19 µM
inactive: Potency [2] | Potency [12] | Potency [18] | Potency [5] | Potency [7] | Potency [8] | Potency [15]

O=c1cccccc1O
active: Potency [9] 40.9 µM
inactive: Potency [10] | Potency [1] | Potency [2] | Potency [12] | Potency [13] | Potency [3] | Potency [4] | Potency [18] | Potency [6] | Potency [7] | Potency [8] | Potency [15]

Oc1cccc2cc3cccc(O)c3c(O)c12
inactive: Potency [9] | Potency [10] | Potency [1] | Potency [2] | Potency [12] | Potency [13] | Potency [3] | Potency [4] | max response [14] 0.771% | Potency [18] | Potency [5] | Potency [6] | Potency [7] | Potency [8] | Potency [15]

OCCN(CCO)c1nc(N2CCCCC2)c2nc(N(CCO)CCO)nc(N3CCCCC3)c2n1
inactive: Potency [10] | activity change, positive = activation [17] -56% [at 42.5 µM] | Potency [1] | Potency [12] | Potency [4] | Potency [6] | Potency [15]
active: Potency [19] 13.3 µM | Potency [11] 26.8 µM | Potency [2] 21.3 µM | Potency [13] 19 µM | Potency [14] 26.8 µM | Potency [18] 21.3 µM | Potency [5] 23.9 µM | Potency [7] 23.9 µM | Potency [8] 23.9 µM

O=Cc1cc(O)ccc1Br
inactive: Potency [9] | Potency [1] | Potency [2] | Potency [12] | Potency [4] | Potency [6] | Potency [15]

NNc1nc(-c2ccc([N+](=O)[O-])cc2)cs1
inactive: activity change, positive = activation [17] -52.6% | Potency [2] | Potency [13] | Potency [18] | Potency [5] | Potency [7] | Potency [8] | Potency [15]
active: Potency [10] 22.5 µM | Potency [19] 27.3 µM | Potency [14] 24.5 µM

Nc1ccccc1O
inactive: Potency [10] | activity change, positive = activation [17] -27.3% | Potency [1] | Potency [2] | Potency [12] | Potency [13] | Potency [3] | Potency [4] | Potency [18] | Potency [5] | Potency [6] | Potency [7] | Potency [8] | Potency [15]

Nc1nc2ccccc2n1Cc1ccc(F)cc1
inactive: Potency [9] | Potency [10] | activity change, positive = activation [17] -28.8% [at 42.5 µM] | Potency [1] | Potency [2] | Potency [12] | Potency [13] | Potency [4] | Potency [18] | Potency [5] | Potency [6]
active: Potency [8] 23.9 µM

CCOC(=O)c1nc(C(Cl)(Cl)Cl)n(-c2ccc(Cl)cc2Cl)n1
inactive: Potency [16] | activity change, positive = activation [17] -43.4% | Potency [2] | Potency [12] | Potency [13] | Potency [3] | max response [14] -11.5% | Potency [18] | Potency [5] | Potency [8] | Potency [15]
active: Potency [19] 61.1 µM

CC[C@@]1(O)C(=O)OCc2c1cc1n(c2=O)Cc2c-1nc1ccccc1c2/C=N/OC(C)(C)C
active: Potency [19] 0.0596 µM | Potency [11] 0.0239 µM | Potency [12] 1.07 µM | Potency [14] 0.0239 µM | Potency [7] 0.848 µM | Potency [8] 1.07 µM
inactive: activity change, positive = activation [17] -54.3% [at 42.5 µM] | Potency [2] | Potency [13] | Potency [4] | Potency [18] | Potency [15]
